The panel holds about 83,000 compounds, 20% with a hit somewhere; the sample as a whole holds those more often.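 Results are percent growth after 48 hours of single-concentration exposure. 100 means growth as in untreated cells, lower positive values show inhibition; negative values down to -100 show cell death.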 Values without a mark were called inactive. Activity calls are given as the source filed them. Rule for the calls: active = growth percent below 10; inactive = the rest.

The text below walks through data of PubChem BioAssay (NCI).

What all share (assay): NCI-60 one-dose screen, 48 h (100 = growth as untreated, 0 = no growth, -100 = all killed)
In one experiment the test system is NCI-H23 lung. To be noted: 10 µM unless noted.
The test system of the next experiment is NCI-H226 lung. Conditions: 10 µM unless noted.
Another experiment has as its system NCI-H322M lung. To be noted: 10 µM unless noted.
In a further experiment the test system is NCI-H460 lung. To be noted: 10 µM unless noted.
The next experiment relates to HOP-92 NSCLC. To be noted: 10 µM.
For another experiment, the system named is NCI-H522 lung. Conditions: 10 µM.
In the next experiment the test system is A549/ATCC NSCLC. To be noted: 10 µM unless noted.
A further experiment concerns 786-0 renal. Conditions: 10 µM unless noted.
The next experiment concerns COLO 205 colon. To be noted: 10 µM unless noted.
The test system of a further experiment is DU-145 prostate. To be noted: 10 µM unless noted.
For another experiment, the system named is K-562 leukemia. Conditions: 10 µM unless noted.
The test system of a further experiment is MDA-MB-231 breast. Conditions: 10 µM unless noted.
The next experiment deals with RXF 393 renal. Conditions: 10 µM unless noted.
In a further experiment the test system is SF-268 CNS. Conditions: 10 µM unless noted.
Another experiment relates to SF-539 CNS. To be noted: 10 µM unless noted.
The test system of the next experiment is UACC-257 melanoma. To be noted: 10 µM unless noted.
For the next experiment, the system named is M14 melanoma. Conditions: 10 µM unless noted.
Another experiment deals with MALME-3M melanoma. Conditions: 10 µM unless noted.
In a further experiment the test system is SF-295 CNS. Conditions: 10 µM unless noted.

With `COc1ccc(Cn2cc3c(c2-c2ccccc2)CCc2cnoc2-3)cc1OC`, the growth with NCI-H23 lung was 26.3%; in the experiment on NCI-H226 lung, 57.3%; in the experiment with NCI-H322M lung, 44.8%; with NCI-H460 lung, 7.98% (active); in the experiment with HOP-92 NSCLC it was 61.1%; in the experiment with NCI-H522 lung it was 35.1%. In addition, the growth was 41.3% with A549/ATCC NSCLC; 39.7% with 786-0 renal; 8.16% (active) in the experiment on COLO 205 colon; 21.3% in the experiment with DU-145 prostate; 14.1% with K-562 leukemia; 35% with MDA-MB-231 breast. The growth in the experiment on RXF 393 renal was 13.1%; in the experiment with SF-268 CNS, 47.1%; in the experiment on SF-539 CNS, -22.1% (active); in the experiment with UACC-257 melanoma it was 61.9%; in the experiment with M14 melanoma, 30.5%.

Turning to `N=C(N)c1ccc(-c2ccc(-c3cc(Cl)cc(Cl)c3)s2)cc1`, the growth in the experiment with NCI-H23 lung was -77.4% (active); in the experiment on NCI-H226 lung, -64.7% (active); in the experiment with NCI-H322M lung it was -84.4% (active); with NCI-H460 lung it was -81.1% (active); in the experiment with HOP-92 NSCLC, -77.1% (active); with NCI-H522 lung, -41.2% (active). In addition, the growth in the experiment with A549/ATCC NSCLC was -50.8% (active); in the experiment on 786-0 renal, -73.3% (active); with DU-145 prostate it was -89.8% (active); with K-562 leukemia it was -55.1% (active); with MALME-3M melanoma it was -74.4% (active); in the experiment with MDA-MB-231 breast it was -78.4% (active). Further, the growth in the experiment with RXF 393 renal was -90.2% (active); in the experiment with SF-268 CNS, -66.1% (active); with SF-295 CNS it was -87.3% (active); in the experiment on SF-539 CNS it was -92.7% (active); with UACC-257 melanoma, -44% (active); in the experiment on M14 melanoma, -85.3% (active).

Take `CCCCN(CCCC)CC(O)CN(CC)CC` (stereo not drawn): the growth was 99.6% in the experiment on NCI-H23 lung; 96.3% in the experiment on NCI-H226 lung; 97.6% in the experiment with NCI-H322M lung; 114% in the experiment on NCI-H460 lung; 93.4% in the experiment with HOP-92 NSCLC; 95.3% in the experiment on NCI-H522 lung. For the same compound, the growth in the experiment with A549/ATCC NSCLC was 99%; in the experiment with 786-0 renal, 104%; in the experiment with COLO 205 colon, 99.3%; in the experiment on DU-145 prostate, 113%; with K-562 leukemia, 92.4%; with MDA-MB-231 breast it was 95.8%. Also, the growth in the experiment with RXF 393 renal was 104%; in the experiment with SF-268 CNS, 106%; in the experiment on SF-539 CNS, 108%; in the experiment with UACC-257 melanoma, 105%; in the experiment with M14 melanoma, 95%.

On to `COC1=C(OC)C(=O)c2ccccc2C1=O`, for which the growth with NCI-H23 lung is 81.5%; in the experiment on NCI-H226 lung, 102%; in the experiment on NCI-H322M lung, 107%; with NCI-H460 lung it was 97.4%; in the experiment on HOP-92 NSCLC, 95%; in the experiment with NCI-H522 lung, 94.8%. Further, the growth in the experiment on A549/ATCC NSCLC is 96.9%; in the experiment with 786-0 renal, 120%; with COLO 205 colon it was 100%; with DU-145 prostate it was 112%; in the experiment on MALME-3M melanoma, 126%; in the experiment on MDA-MB-231 breast, 94%. The growth was 93.2% in the experiment with RXF 393 renal; 108% with SF-295 CNS; 102% in the experiment on SF-539 CNS; 76.7% with UACC-257 melanoma; 105% in the experiment with M14 melanoma.

As for `Nc1nc2c(c3cnccc13)C(c1cccc(Br)c1)Cc1cnccc1-2` (stereo not drawn), the growth in the experiment on NCI-H23 lung is -0.611% (active); in the experiment on NCI-H226 lung it was 25.5%; in the experiment with NCI-H322M lung, 31.5%; in the experiment with NCI-H460 lung, 4.41% (active); with HOP-92 NSCLC, 15.6%; in the experiment on NCI-H522 lung it was 3.33% (active). The growth in the experiment with A549/ATCC NSCLC is 13.2%; in the experiment on 786-0 renal, 14.1%; in the experiment with DU-145 prostate, 11.4%; in the experiment with K-562 leukemia it was 9.88% (active); in the experiment on MALME-3M melanoma it was 36.1%; in the experiment on MDA-MB-231 breast, 4.34% (active). In addition, the growth in the experiment with RXF 393 renal is 7.59% (active); in the experiment with SF-268 CNS, 20.3%; with SF-295 CNS it was 13.6%; in the experiment with SF-539 CNS, -15.9% (active); in the experiment with UACC-257 melanoma it was 55.5%; in the experiment with M14 melanoma it was -12.7% (active).

Take `COc1ccc(C2=NN(C(=O)c3cc(-c4ccc(C)cc4)nc4ccccc34)C(c3cc(-c4ccccc4)nn3-c3ccccc3)C2)cc1` (stereo not drawn): the growth with NCI-H23 lung was 90.4%; in the experiment with NCI-H226 lung, 83.4%; in the experiment on NCI-H322M lung, 84.6%; in the experiment with NCI-H460 lung, 74.5%; in the experiment on HOP-92 NSCLC it was 86.6%; with NCI-H522 lung, 82.9%. The growth in the experiment on A549/ATCC NSCLC was 89.1%; with 786-0 renal it was 95.6%; in the experiment on COLO 205 colon it was 106%; in the experiment on DU-145 prostate, 91.2%; in the experiment with K-562 leukemia, 84.1%; with MDA-MB-231 breast, 99.1%. Further, the growth with RXF 393 renal is 95.2%; in the experiment on SF-268 CNS, 77.1%; with SF-295 CNS, 86.7%; in the experiment on SF-539 CNS, 105%; in the experiment with UACC-257 melanoma, 96.8%; in the experiment with M14 melanoma it was 83.4%.

As for `COc1ccc(Cn2cc3c(c2-c2ccc(OC)cc2)CCc2cnoc2-3)cc1`, the growth with NCI-H23 lung is 6.98% (active); with NCI-H226 lung, 9.5% (active); with NCI-H322M lung it was 43.5%; in the experiment with NCI-H460 lung, 0.836% (active); in the experiment on HOP-92 NSCLC, 55.2%; with NCI-H522 lung, 11.1%. In addition, the growth in the experiment on A549/ATCC NSCLC is 22%; in the experiment on 786-0 renal it was 30.3%; with COLO 205 colon, -32.4% (active); in the experiment with DU-145 prostate it was 10.5%; with K-562 leukemia it was 14.7%; in the experiment on MDA-MB-231 breast it was 8.41% (active). Moreover, the growth was -1.78% (active) in the experiment with RXF 393 renal; 30.5% in the experiment on SF-268 CNS; -28% (active) with SF-539 CNS; 65.2% with UACC-257 melanoma; 1.32% (active) in the experiment with M14 melanoma.

With `Nc1nc2c(c3cnccc13)C(c1cccc(Cl)c1)Cc1cnccc1-2` (stereo not drawn), the growth was 0.544% (active) in the experiment on NCI-H23 lung; 17.2% in the experiment on NCI-H226 lung; 40.1% with NCI-H322M lung; 2.15% (active) with NCI-H460 lung; 33.1% in the experiment on HOP-92 NSCLC; 7.88% (active) in the experiment with NCI-H522 lung. For the same compound, the growth in the experiment with A549/ATCC NSCLC was 13.6%; in the experiment on 786-0 renal it was 19.6%; in the experiment with DU-145 prostate, 10.7%; in the experiment with K-562 leukemia, 9.68% (active); with MALME-3M melanoma, 62.4%; in the experiment on MDA-MB-231 breast, 8.99% (active). The growth is 7.47% (active) with RXF 393 renal; 20.7% in the experiment with SF-268 CNS; 8.34% (active) with SF-295 CNS; -18.5% (active) in the experiment on SF-539 CNS; 60.2% in the experiment on UACC-257 melanoma; 1.08% (active) with M14 melanoma.

In the case of `COc1ccc(C2=C/C(=C\c3ccc(Cl)cc3)C(=O)NN2C(=S)NN)cc1`, the growth in the experiment on NCI-H23 lung was 92.5%; in the experiment with NCI-H226 lung it was 87.6%; in the experiment on NCI-H322M lung, 102%; in the experiment on NCI-H460 lung, 102%; with HOP-92 NSCLC, 74%; in the experiment with NCI-H522 lung, 83.9%. The growth is 101% with A549/ATCC NSCLC; 104% in the experiment on 786-0 renal; 114% in the experiment on COLO 205 colon; 108% with DU-145 prostate; 93.9% in the experiment on K-562 leukemia; 96.1% with MDA-MB-231 breast. For the same compound, the growth in the experiment with RXF 393 renal was 105%; with SF-268 CNS, 95.8%; in the experiment on SF-295 CNS it was 96.3%; in the experiment on SF-539 CNS, 111%; with UACC-257 melanoma, 104%; in the experiment on M14 melanoma, 99.5%.
